Test results as given in paper PMC5540273 (PLoS ONE, 2017).
Where two headings read alike, the source gives them in different places.

Key:
JNK3 = test system: T1, JNK3; settings: concentration: 1 μM, replicates: in singlicate; n = 1
T1 construct: gene MAPK10

KIT-autoinhibited = settings: concentration: 1 μM, replicates: in singlicate; n = 1
KIT = settings: concentration: 1 μM, replicates: in singlicate; n = 1
LATS1 = settings: concentration: 1 μM, replicates: in singlicate; n = 1
LATS2 = settings: concentration: 1 μM, replicates: in singlicate; n = 1
LCK = settings: concentration: 1 μM, replicates: in singlicate; n = 1
LIMK1 = settings: concentration: 1 μM, replicates: in singlicate; n = 1
LIMK2 = settings: concentration: 1 μM, replicates: in singlicate; n = 1
LKB1 = test system: T2, LKB1; settings: concentration: 1 μM, replicates: in singlicate; n = 1
T2 construct: gene STK11

LOK = test system: T3, LOK; settings: concentration: 1 μM, replicates: in singlicate; n = 1
T3 construct: gene STK10

LRRK2 = settings: concentration: 1 μM, replicates: in singlicate; n = 1
LTK = settings: n = 1
LYN = settings: concentration: 1 μM, replicates: in singlicate; n = 1
LZK = test system: T4, LZK; settings: concentration: 1 μM, replicates: in singlicate; n = 1
T4 construct: gene MAP3K13

MAK = settings: concentration: 1 μM, replicates: in singlicate; n = 1
MAP3K15 = settings: concentration: 1 μM, replicates: in singlicate; n = 1
MAP3K1 = settings: concentration: 1 μM, replicates: in singlicate; n = 1
MAP3K2 = settings: concentration: 1 μM, replicates: in singlicate; n = 1
MAP3K3 = settings: concentration: 1 μM, replicates: in singlicate; n = 1
MAP3K4 = settings: concentration: 1 μM, replicates: in singlicate; n = 1
[1] = concentration: 1 μM, replicates: in singlicate
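Also: KINOMEscan kinase panel screen.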

SMILES: COc1ccc(Nc2nccc(NCCNC(=O)Nc3cc(C)ccc3C)n2)cc1 [GSK1379899]
- %Inh (JNK3): 0%
- %Inh (KIT-autoinhibited): 0%
- %Inh (KIT): 0%
- %Inh (LATS1): 0%
- %Inh (LATS2): 0%
- %Inh (LCK): 26%
- %Inh (LIMK1): 0%
- %Inh (LIMK2): 0%
- %Inh (LKB1): 0%
- %Inh (LOK): 0%
- %Inh (LRRK2): 23%
- %Inh (LTK; [1]): 0%
- %Inh (LYN): 0%
- %Inh (LZK): 0%
- %Inh (MAK): 20%
- %Inh (MAP3K15): 0%
- %Inh (MAP3K1): 1%
- %Inh (MAP3K2): 0%
- %Inh (MAP3K3): 0%
- %Inh (MAP3K4): 3%

SMILES: CNCc1ccc2nc(NC(=O)c3ccc(C(C)(C)C)cc3)cn2c1
- %Inh (JNK3): 14%
- %Inh (KIT-autoinhibited): 20%
- %Inh (KIT): 69%
- %Inh (LATS1): 2%
- %Inh (LATS2): 6%
- %Inh (LCK): 2%
- %Inh (LIMK1): 5%
- %Inh (LIMK2): 0%
- %Inh (LKB1): 31%
- %Inh (LOK): 0%
- %Inh (LRRK2): 10%
- %Inh (LTK; [1]): 12%
- %Inh (LYN): 0%
- %Inh (LZK): 0%
- %Inh (MAK): 15%
- %Inh (MAP3K15): 98.9%
- %Inh (MAP3K1): 19%
- %Inh (MAP3K2): 21%
- %Inh (MAP3K3): 0%
- %Inh (MAP3K4): 4%

SMILES: Cn1cncc1-c1cc2c(Nc3ccc(OCc4ccccc4)cc3)ncnc2cn1 [GW281179]
- %Inh (JNK3): 1%
- %Inh (KIT-autoinhibited): 0%
- %Inh (KIT): 39%
- %Inh (LATS1): 0%
- %Inh (LATS2): 0%
- %Inh (LCK): 24%
- %Inh (LIMK1): 11%
- %Inh (LIMK2): 6%
- %Inh (LKB1): 0%
- %Inh (LOK): 0%
- %Inh (LRRK2): 10%
- %Inh (LTK; [1]): 4%
- %Inh (LYN): 0%
- %Inh (LZK): 0%
- %Inh (MAK): 19%
- %Inh (MAP3K15): 0%
- %Inh (MAP3K1): 0%
- %Inh (MAP3K2): 0%
- %Inh (MAP3K3): 0%
- %Inh (MAP3K4): 15%

SMILES: Nc1cccc(-c2ccc3c(N)n[nH]c3c2)n1 [GSK2192730]
- %Inh (JNK3): 0%
- %Inh (KIT-autoinhibited): 0%
- %Inh (KIT): 14%
- %Inh (LATS1): 0%
- %Inh (LATS2): 17%
- %Inh (LCK): 0%
- %Inh (LIMK1): 0%
- %Inh (LIMK2): 2%
- %Inh (LKB1): 7%
- %Inh (LOK): 0%
- %Inh (LRRK2): 0%
- %Inh (LTK; [1]): 0%
- %Inh (LYN): 0%
- %Inh (LZK): 0%
- %Inh (MAK): 26%
- %Inh (MAP3K15): 0%
- %Inh (MAP3K1): 23%
- %Inh (MAP3K2): 0%
- %Inh (MAP3K3): 0%
- %Inh (MAP3K4): 25%

SMILES: CS(=O)(=O)Cc1ccc(Nc2nccc(-c3c(-c4cccc(NC(=O)C5CCCCC5)c4)nn4ncccc34)n2)cc1 [GSK350559]
- %Inh (LTK; 1 µM): 0%
